Assay outcomes as filed in PubChem.
Compounds with a hit are over-represented: about 5.2% of the library has one in this group of screens.
FLuc inh – inhibitors of firefly luciferase. purified firefly luciferase, luminescence, 8 min. P08659. 72,000 tested, 2.2% active. Potency, µM (series often up to 57.1 µM), without a hit: at the top dose activity change, negative = inhibition, most hits filed as inhibitors; note: % is set by controls: 0 for no effect and ±100 for the full control effect; nearly all actives have a fitted effect of over 40% in size
Target sequence (P08659 whole entry, looked up): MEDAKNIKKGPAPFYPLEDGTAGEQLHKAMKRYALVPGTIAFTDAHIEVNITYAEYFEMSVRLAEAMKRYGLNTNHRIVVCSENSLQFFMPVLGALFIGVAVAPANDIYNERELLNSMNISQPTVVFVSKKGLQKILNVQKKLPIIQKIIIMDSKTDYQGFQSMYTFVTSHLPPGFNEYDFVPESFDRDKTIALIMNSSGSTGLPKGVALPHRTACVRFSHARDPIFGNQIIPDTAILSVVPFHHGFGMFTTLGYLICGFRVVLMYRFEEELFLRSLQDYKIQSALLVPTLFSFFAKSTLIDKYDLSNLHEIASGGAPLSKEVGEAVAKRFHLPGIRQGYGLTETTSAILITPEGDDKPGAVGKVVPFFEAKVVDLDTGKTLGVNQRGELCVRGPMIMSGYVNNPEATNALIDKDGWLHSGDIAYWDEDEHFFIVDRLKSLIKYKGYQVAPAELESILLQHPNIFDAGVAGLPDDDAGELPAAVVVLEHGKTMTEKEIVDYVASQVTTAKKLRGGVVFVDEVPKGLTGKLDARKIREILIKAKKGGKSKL
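Compounds were tested as concentration series (qHTS) against purified P. pyralis luciferase with luciferin and 10 uM ATP in 50 mM imidazole pH 7.2, 50 mM KCl, 7 mM MgCl2, 0.01% Tween 20, 0.05% BSA. Luminescence was read after 8 min at ambient temperature.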
TSHR agonist – TSH receptor (human) agonism | 73,000 tested, 0.48% active | Potency, µM (top dose mostly 57.1 µM), for inactives: at the highest dose activation, most hits filed as activators | HEK293-CNG-TSHR cells (CNG channel as cAMP sensor), membrane potential dye, cAMP; active = well fitted activation curve with a large enough effect in the main read-out, with a control signal flat, not every such curve was filed as active; inconclusive = small, poorly fitted or top-dose-only effect, or a change in a side signal; inactive = no such curve, though single readings can be large or run the other way; % of control where 0% means no effect;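 note: the control signal comes from parental cells without the receptor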
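HEK 293 cells stably expressing TSHR and a modified CNG channel, with CNG-only parental cells as counterscreen, were preloaded 60 min at room temperature with membrane potential dye containing 100 uM RO 20-1724. Compound exposure was 30 min, and depolarization was read as fluorescence at 590 nm.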
HEK293 cAMP cs – parental HEK293 cAMP activation (counter-screen); parental HEK293 CNG cAMP sensor, membrane potential fluorescence; Potency, µM (titrated, usually from 57.1 µM), without a hit: at the highest dose activation, hits mostly activators; 73,000 tested, 2.5% active; AID 938; note: % of control where 0% means no effect; nearly all actives have a fitted effect of over 55% in size
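Parental HEK 293 cells stably expressing a modified CNG channel (no TSHR) report cAMP rise as membrane depolarization. Membrane potential dye with 100 uM RO 20-1724 was loaded for 60 min at room temperature, then compound added for 30 min; fluorescence read at 590 nm.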
Bst PK mod – modulators of Bacillus stearothermophilus pyruvate kinase | purified pyruvate kinase, luminescence ATP production; ribose 5-phosphate activator present at AC10 | Potency, µM | 51,000 tested, 1.2% active | AID 361; in the data active = potency below about 11 µM; inconclusive = mostly about 12 µM to 25 µM;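 the screen sought inhibitors and activators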;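 note: scaled between full activation by ribose 5 phosphate and full inhibition by luteolin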
* = called active by the depositor; i = inactive; ? = inconclusive; . = not tested or not shown; ! = not active in a repeat; [ ] = another dose, or the depositor's remark. Unless noted, calls come from the whole dose curve; as a rule, active = well fitted curve in the direction sought with a large enough effect; inconclusive = small, poorly fitted or top-dose-only effect, or another doubt; inactive = no such curve, though single readings can be large; an effect the other way counts as inactive or inconclusive. Potency is the fitted concentration of half-maximal effect.

SMILES	FLuc inh	TSHR agonist	HEK293 cAMP cs	Bst PK mod
CCCC(=O)Nc1nc(-c2ccc3c(c2)OCCO3)cs1	1%	1%	3%	.
CCOc1c(OC)cccc1C1CC(=O)Nc2cc3c(cc21)OCCO3 (stereo unspecified)	0%	25µM*	29%	.
CCC(=O)N1CCc2cc(OC)c(OC)cc2C1COc1ccc(C(=O)OC)cc1 (stereo unspecified)	-10%	?	?	>57
CC(C)(C)N1C(=O)c2ccc(C(=O)Nc3nccs3)cc2C1=O	5µM*	-17%	-15%	.
CCOC(=O)c1cc2sc(C)cc2n1CC(=O)Nc1ccc2c(c1)OCCO2	3%	?	?	>57
CCCCN(CCCC)S(=O)(=O)c1ccc(OC)c2ncccc12	2%	?	?	>57
CCC(=O)N1CCN(c2ccccc2NC(=O)c2cccc(C)c2)CC1	3%	?	?	>57
FC(F)(F)c1ccccc1-c1ccc2ncnc(NC3CC3)c2c1	-1%[2.29 µM]	?	32µM*	.
CCN(CC)S(=O)(=O)c1ccc(F)cc1	0%	-6%	6%	>57
Cn1c(-c2ccc3ccccc3n2)nc2cnccc21	13µM*	22%	18%	?
CN(c1ccccc1)C(c1ccc(F)cc1)c1nnnn1C1CCCC1 (stereo unspecified)	-3%	?	13µM*	>57
Cc1cc(C)c2nc(N3CCN(C)CC3)c(C#N)cc2c1	0%	?	13µM*	.
COc1cc(OC)c(-c2nc3cnccc3n2C)cc1OC	1%	-3%	-7%	>57
COCCSc1nc2c(c(=O)[nH]c(=O)n2C)n1Cc1cccc(C)c1	-4%	-1%[11.4 µM]	3%	.
CN(C(=O)COc1ccccc1)c1nnc(-c2cccnc2)s1	1%	?	?	>57
O=C(NCCCNC1CCCCC1)c1ccc(/C=N/O)nc1	-1%	-3%	6%	>57
O=C(Nc1ccc(S(=O)(=O)C(F)F)cc1)c1cccc(S(=O)(=O)N2CCOCC2)c1	1%	-6%	16%	>57
COc1ccc2c(c1)cc(C)c1nnc(SCC(=O)N3CCN(C(=O)c4ccco4)CC3)n12	-1%	19%	2%	>57
Cc1cccc2cc(C#N)c(N3CCN(C)CC3)nc12	1%	?	16µM*	>57
CCC(c1nnnn1CCc1ccccc1)N(Cc1ccco1)Cc1cc2c(C)ccc(C)c2[nH]c1=O (stereo unspecified)	1%	?	?	>57
Cc1cc(NC(=O)c2cc(-c3ccncc3)nc3c(C)cccc23)no1	-1%	?	32µM*	>57
COc1ccc(C)cc1S(=O)(=O)Nc1ccc(F)c(Cl)c1	2%	-9%	-18%	.
CCOc1ccccc1N1CCN(S(=O)(=O)c2ccc(Cl)s2)CC1	2%	23%	22%	?
O=C(Cn1cnc2ccccc2c1=O)NCCC(=O)Nc1ccc2c(c1)OCCO2	2%	-2%	3%	>57
Clc1ccc(-c2nnc(-c3ccco3)o2)cc1	-18%	3%[11.4 µM]	20%	4*
SMILES	FLuc inh	TSHR agonist	HEK293 cAMP cs	Bst PK mod
Cc1noc(C)c1CSc1ccccc1C(=O)N1CCN(c2ccccc2)CC1	2%	3.2µM*	21%	>57
O=C(Nc1ccc(O)c(C(=O)O)c1)c1ccc2c(c1)C(=O)N(CC1CCCO1)C2=O (stereo unspecified)	13µM*	-4%	8%	.
CCOC(=O)c1oc2ccccc2c1CN1CCOCC1	3%	?	?	>57
O=C(Nc1ccc(-c2nc3ccccc3o2)cc1)C1CCCO1 (stereo unspecified)	5µM*	-4%	17%	6.3*
CCC1CCc2c(sc3ncnc(N4CCOCC4)c23)C1 (stereo unspecified)	0%	?	32µM*	i
O=C1C(C=NCCCN2CCOCC2)=C(O)c2ccccc21	-2%	-4%	10%	.
O=c1oc2c(CN3CCOCC3)c(O)c(Cl)cc2c2c1CCCC2	4%	6%	7%	>57
O=C(O)C1C2CCC(O2)C1C(=O)NCCC1=CCCCC1 (stereo unspecified)	0%	-2%	5%	>57
CCn1c(SCC(=O)c2ccc(Cl)cc2)nnc1-c1ccoc1C	-5%	?	25µM*	>57
Cc1cc(C)c2nc(-c3ccccn3)cc(C(=O)Nc3cc(C)on3)c2c1	-3%	?	16µM*	>57
Cn1c(-c2ccc(Br)o2)nc2ccccc21	7.9µM*	?	?	?
O=C1CC(NC23CC4CC(CC(C4)C2)C3)C(=O)N1c1ccc2c(c1)OCO2 (stereo unspecified)	1%	-3%	-3%	>57
COc1ccc(/C=N\n2nnc3ccccc32)cc1	3.2µM*	12%	26%	2.2*
c1ccc(-c2nc3ccccc3o2)nc1	-26%	8%	3%	.
O=C(Nc1ccc(-c2cn3ccccc3n2)cc1)c1cc(Br)ccc1O	-2%[11.4 µM]	2%[11.4 µM]	-3%[11.4 µM]	.
CCc1c2c(nc3c(C(C)C)cccc13)-c1cccc(=O)n1C2	.	?	25µM*	.
